According to the supplement of paper PMC12282887:
± gives the standard deviation of the averaged measurements.

Tested on: E. coli BW25113 marRABp lux reporter
Experiment: promoter activity interaction Z-score (Lux/OD deviation from empty-vector control); higher = stronger promoter induction by the compound
Protocol: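 E. coli BW25113 (wild type or ΔmarA/ΔsoxS/Δrob) carrying pTU175 luxCDABE promoter reporters was grown in LB in 384-well plates at 37°C with each of 94 compounds at 4 two-fold concentrations, in biological duplicates. Luminescence and OD600 were read every 30 min for 12 h and integrated as AUC over 8 h (0-8 h WT, 1-9 h mutants). Lux AUC was divided by OD AUC; the interaction score is the residual of a Huber robust fit of each promoter against the empty-vector control, then Z-transformed per promoter.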

**Q.** What does the source list for Cc1ncc([N+](=O)[O-])n1CCO [Metronidazole]?
**A.** promoter activity interaction Z-score (0.11 µg/ml, genetic background: wild type): 0.18 ± 0.22; promoter activity interaction Z-score (0.11 µg/ml, genetic background: ΔmarA): -0.0383 ± 0.16; promoter activity interaction Z-score (0.11 µg/ml, genetic background: Δrob): -0.0923 ± 0.23; promoter activity interaction Z-score (0.11 µg/ml, genetic background: ΔsoxS): -0.209 ± 0.08; promoter activity interaction Z-score (0.21 µg/ml, genetic background: wild type): 0.0869 ± 0.33; promoter activity interaction Z-score (0.21 µg/ml, genetic background: ΔmarA): -0.213 ± 0.16; promoter activity interaction Z-score (0.21 µg/ml, genetic background: Δrob): 0.0389 ± 0.047; promoter activity interaction Z-score (0.21 µg/ml, genetic background: ΔsoxS): 0.0145 ± 0.012; promoter activity interaction Z-score (0.43 µg/ml, genetic background: wild type): -0.113 ± 0.25; promoter activity interaction Z-score (0.43 µg/ml, genetic background: ΔmarA): 0.07 ± 0.011; promoter activity interaction Z-score (0.43 µg/ml, genetic background: Δrob): 0.119 ± 0.23; promoter activity interaction Z-score (0.43 µg/ml, genetic background: ΔsoxS): -0.0739 ± 0.18; promoter activity interaction Z-score (0.86 µg/ml, genetic background: wild type): 0.0285 ± 0.35; promoter activity interaction Z-score (0.86 µg/ml, genetic background: ΔmarA): 0.0853 ± 0.054; promoter activity interaction Z-score (0.86 µg/ml, genetic background: Δrob): 0.0343 ± 0.03; promoter activity interaction Z-score (0.86 µg/ml, genetic background: ΔsoxS): -0.0303 ± 0.042

**Q.** For COc1ccc2cc3[n+](cc2c1OC)CCc1cc2c(cc1-3)OCO2 [Berberine], which “promoter activity interaction Z-score” value (21 µg/ml, genetic background: wild type) is on record?
**A.** The value was -0.142 ± 0.16.

**Q.** And the “promoter activity interaction Z-score” value (21 µg/ml, genetic background: ΔmarA)?
**A.** The value was -0.0869 ± 0.24.

**Q.** What about the “promoter activity interaction Z-score” value (21 µg/ml, genetic background: Δrob) of the same compound?
**A.** Its value is -0.003 ± 0.15.

**Q.** What about the “promoter activity interaction Z-score” value (21 µg/ml, genetic background: ΔsoxS) of the same compound?
**A.** The value was 0.0721 ± 0.0037.

**Q.** And the “promoter activity interaction Z-score” value (42 µg/ml, genetic background: wild type)?
**A.** Its value is -0.183 ± 0.049.

**Q.** What about the “promoter activity interaction Z-score” value (42 µg/ml, genetic background: ΔmarA) of the same compound?
**A.** The value was -0.0953 ± 0.12.

**Q.** And the “promoter activity interaction Z-score” value (42 µg/ml, genetic background: Δrob)?
**A.** Its value is -0.278 ± 0.1.

**Q.** What about the “promoter activity interaction Z-score” value (42 µg/ml, genetic background: ΔsoxS) of the same compound?
**A.** The value was -0.0367 ± 0.026.

**Q.** And the “promoter activity interaction Z-score” value (84.1 µg/ml, genetic background: wild type)?
**A.** Its value is -0.286 ± 0.35.

**Q.** What about the “promoter activity interaction Z-score” value (84.1 µg/ml, genetic background: ΔmarA) of the same compound?
**A.** Its value is 0.056 ± 0.18.

**Q.** And the “promoter activity interaction Z-score” value (84.1 µg/ml, genetic background: Δrob)?
**A.** Its value is -0.324 ± 0.01.

**Q.** And the “promoter activity interaction Z-score” value (84.1 µg/ml, genetic background: ΔsoxS)?
**A.** Its value is -0.135 ± 0.015.

**Q.** And the “promoter activity interaction Z-score” value (168.2 µg/ml, genetic background: wild type)?
**A.** The value was -0.373 ± 0.17.

**Q.** What about the “promoter activity interaction Z-score” value (168.2 µg/ml, genetic background: ΔmarA) of the same compound?
**A.** The value was -0.165 ± 0.027.

**Q.** And the “promoter activity interaction Z-score” value (168.2 µg/ml, genetic background: Δrob)?
**A.** Its value is -0.287 ± 0.045.

**Q.** What about the “promoter activity interaction Z-score” value (168.2 µg/ml, genetic background: ΔsoxS) of the same compound?
**A.** The value was -0.015 ± 0.094.

**Q.** COc1ccc2[nH]c([S+]([O-])Cc3ncc(C)c(OC)c3C)nc2c1 (stereo not drawn) [Omeprazole] was tested. Which “promoter activity interaction Z-score” value (21.6 µg/ml, genetic background: wild type) did it give?
**A.** The value was -0.572 ± 0.095.

**Q.** What about the “promoter activity interaction Z-score” value (21.6 µg/ml, genetic background: ΔmarA) of the same compound?
**A.** The value was -0.27 ± 0.18.

**Q.** What about the “promoter activity interaction Z-score” value (21.6 µg/ml, genetic background: Δrob) of the same compound?
**A.** The value was -0.128 ± 0.18.

**Q.** And the “promoter activity interaction Z-score” value (21.6 µg/ml, genetic background: ΔsoxS)?
**A.** Its value is -0.226 ± 0.23.

**Q.** What about the “promoter activity interaction Z-score” value (43.2 µg/ml, genetic background: wild type) of the same compound?
**A.** Its value is -0.301 ± 0.098.

**Q.** What about the “promoter activity interaction Z-score” value (43.2 µg/ml, genetic background: ΔmarA) of the same compound?
**A.** Its value is -0.0417 ± 0.55.

**Q.** And the “promoter activity interaction Z-score” value (43.2 µg/ml, genetic background: Δrob)?
**A.** Its value is -0.0764 ± 0.16.

**Q.** What about the “promoter activity interaction Z-score” value (43.2 µg/ml, genetic background: ΔsoxS) of the same compound?
**A.** The value was -0.0512 ± 0.083.

**Q.** What about the “promoter activity interaction Z-score” value (86.4 µg/ml, genetic background: wild type) of the same compound?
**A.** Its value is -0.582 ± 0.15.

**Q.** What about the “promoter activity interaction Z-score” value (86.4 µg/ml, genetic background: ΔmarA) of the same compound?
**A.** Its value is -0.305 ± 0.32.

**Q.** And the “promoter activity interaction Z-score” value (86.4 µg/ml, genetic background: Δrob)?
**A.** The value was -0.229 ± 0.12.

**Q.** What about the “promoter activity interaction Z-score” value (86.4 µg/ml, genetic background: ΔsoxS) of the same compound?
**A.** Its value is -0.22 ± 0.21.

**Q.** What about the “promoter activity interaction Z-score” value (172.7 µg/ml, genetic background: wild type) of the same compound?
**A.** Its value is -0.5175 ± 0.0031.

**Q.** What about the “promoter activity interaction Z-score” value (172.7 µg/ml, genetic background: ΔmarA) of the same compound?
**A.** The value was -0.6 ± 0.24.

**Q.** And the “promoter activity interaction Z-score” value (172.7 µg/ml, genetic background: Δrob)?
**A.** Its value is -0.408 ± 0.15.

**Q.** What about the “promoter activity interaction Z-score” value (172.7 µg/ml, genetic background: ΔsoxS) of the same compound?
**A.** The value was -0.421 ± 0.089.
